High-throughput results deposited in PubChem by several laboratories.
rCAG RNA binder = r(CAG) repeat RNA binding | 370,000 compounds, 1.3% hits | AID 651821 | TO-PRO-1 dye displacement fluorescence | inhibition, % at 3 µM;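 active = inhibition above the plate cutoff, the mean of all test compounds on that plate plus 3 SD, cut at about 35% in these data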;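 also: 0% = DMSO alone and 100% = 100 µM mitoxantrone as full dye displacement; higher means more dye released from RNA so lower well fluorescence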
NadD block = NadD (S. aureus) enzyme inhibition; purified NadD enzyme, colorimetric absorbance read-out; inhibition, % at 20 µM; 360,000 compounds, 0.78% hits; AID 602399; in the data active = inhibition above about 26%
FAS-TE inh = FAS thioesterase (human) inhibition. P49327. recombinant FAS-TE, OMFH fluorogenic substrate, fluorescence endpoint. inhibition, % at 15 µM. 360,000 compounds, 0.67% hits;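 active = compounds whose normalised, plate-corrected inhibition of enzyme fluorescence in the single-dose primary screen is 50% or more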;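 also: 0% = DMSO with enzyme and 100% = substrate without enzyme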
NR3A LBD binder = modulates the human NR3A ligand-binding domain; NR3A LBD differential scanning fluorimetry, Tm shift; 0% = protein alone, 100% = glycine-bound protein; Tm shift relative to glycine control, % at 25 µM; 340,000 compounds, 2.5% hits;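 active = melting temperature shift of at least 10% of the positive control shift, at one fixed dose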
Active calls of the source: *; nt = no result given. In the library only some 4.3% were active in any assay of this set; here they are far more common.

SMILES	rCAG RNA binder	NadD block	FAS-TE inh	NR3A LBD binder
Cc1cccc(C)c1NC(=O)Cn1nnc(-c2ccncc2)n1	1	nt	nt	nt
COC(=O)C1=C(C)N(Cc2cccc(C(F)(F)F)c2)C(=NCC2CC2)NC1c1ccccc1 (stereo unspecified)	7	nt	nt	nt
O=C(CCN1C(=O)NC2(CCCC2)C1=O)Nc1ccc(-c2nc3ccccc3s2)cc1	5	-7	6	26*
CSc1ccc(C2C(C#N)=C(N)N(c3ccccc3)C3=C2C(=O)CCC3)cc1 (stereo unspecified)	-2	9	2	-6
Nc1c(N=Nc2ccccc2F)c(=O)[nH]n1-c1ccccc1	9	-3	16	12*
CCC(Sc1nc(C)cc(=O)[nH]1)C(=O)Nc1sc2c(c1C#N)CCCC2 (stereo unspecified)	55*	13	-7	-6
CC1CCCC(C)N1C(=O)c1ccccc1 (stereo unspecified)	0	nt	nt	nt
O=[N+]([O-])c1nn(-c2ccc3c(c2)OCCO3)n(O)c1=NCc1ccc(F)cc1	-1	-2	7	13*
CCCCOCCCNC(=O)C[C@H]1C[C@@]2(C(=O)OC)C(=C[C@H](C(C)C)O[C@@H]2C2CC2)N(Cc2ccc(Cl)cc2Cl)C1=O	7	nt	nt	nt
O=C(CNc1ccc(F)cc1Cl)Nc1cccc(S(=O)(=O)N2CCCCC2)c1	6	-9	27	13*
Nc1ccc(-c2nc3ccc(N)cc3s2)cc1	4	-2	-5	-7
Cc1ccc(NC(=O)Nc2ccccc2)cc1[N+](=O)[O-]	2	-1	9	13*
CCOC(=O)[C@]12CCCC3=C1N(CCC3)C(=O)[C@@H](CC(=O)NCCc1ccccc1OC)C2	-1	nt	nt	nt
CCOC(=O)Cc1nc(N2CCN(C=O)CC2)c2c(C)c(C(=O)OCC)sc2n1	6	nt	nt	nt
COc1ccc2nc(SCC(=O)Nc3ccccc3)[nH]c2c1	1	-4	14	17*
CCOc1ccc(NC(=O)c2cc3cc4ccc(OC)cc4nc3o2)cc1	-2	-5	-8	13*
Cc1oc(-c2ccccc2)cc1C(=O)Nc1ccccc1	2	-7	12	4
COc1ccc(C(=O)Nc2ccc(N3CCOCC3)cc2)cc1S(=O)(=O)N1CCOCC1	-5	-2	-6	1
COCCCNC(=O)C[C@H]1C[C@@]2(C(=O)OC)C(=C[C@H](C(C)C)O[C@@H]2C2CC2)N(Cc2ccc3c(c2)OCO3)C1=O	0	nt	nt	nt
COc1ccc(-c2nc(SCC(=O)Nc3nccs3)c(-c3ccc(Cl)cc3)[nH]2)cc1	10	11	8	15*
Cc1cc(O)c(-c2cc(C(=O)NCCc3ccc(S(N)(=O)=O)cc3)[nH]n2)cc1C	16	-7	2	22*
S=C(Nc1ccc(Cl)cc1)Nc1ccc2cn[nH]c2c1	5	1	-4	26*
O=C(Nc1ccc(F)cc1)Nc1nnc(-c2ccncc2)s1	18	5	-2	2
COc1cccc(C(=O)Nc2nnc(SCC(=O)Nc3ccc(NC(C)=O)cc3)s2)c1	20	-9	-8	37*
CN(C)c1ccc(NC(=O)c2cn(-c3ccccc3)nc2-c2cccs2)cc1	14	8	20	2
SMILES	rCAG RNA binder	NadD block	FAS-TE inh	NR3A LBD binder
CC(C)[C@H](N)C(=O)N[C@H](C(=O)N1CCC2CCN(Cc3ccccc3)CC21)C(C)C (stereo partly specified)	1	nt	nt	nt
O=C(CSCc1c(Cl)cccc1Cl)Nc1ccccc1-c1ccccc1	-3	-5	28	15*
COC(=O)N1C[C@H](OC(=S)Nc2ccc(OC)cc2OC)[C@H]2C[C@@H]1c1ccccc1O2	5	nt	nt	nt
CC(=O)c1ccc(NC(=O)c2ccc(NC(=O)c3ccco3)cc2)cc1	nt	7	-2	13*
Clc1ccc(-c2csc(Nc3cccnc3)n2)cc1	5	-1	-3	15*
COc1cccc(NC(=O)Nc2ccc(C)c(Cl)c2)c1	9	-4	7	34*
COc1ccc(C(=O)NNC(=O)C2=NN(c3ccccc3)C(=O)CC2)cc1	-1	-1	-4	0
CCOC(=O)/C(=N\Nc1ccccc1)c1csc(Nc2ccc(C)cc2)n1	7	6	38	25*
CC1CCCCC1NC(=O)/C(C#N)=C/c1ccc2c(c1)OCCO2 (stereo unspecified)	nt	nt	nt	13*
COc1ccccc1/C=C1\SC(=S)N(CCC(=O)NNC(=O)c2ccccc2O)C1=O	nt	32*	15	11*
O=C(c1ccco1)N(CCC(c1ccccc1)c1ccco1)Cc1ccco1 (stereo unspecified)	7	45*	6	0
